# Experimental data as given in PubChem BioAssay (NCATS).
# A number with no mark means an inactive call. Calls of active or inactive are those of the source. The call rests on the fitted dose curve; in most records, active means well fitted activation curve with a large enough effect; inconclusive means small, poorly fitted or top-dose-only effect; inactive means no such curve, though single readings can be large or run the other way.
# Target: Parathyroid hormone/parathyroid hormone-related peptide receptor (Homo sapiens) (UniProt Q03431)
# Sequence (Q03431 whole entry, looked up): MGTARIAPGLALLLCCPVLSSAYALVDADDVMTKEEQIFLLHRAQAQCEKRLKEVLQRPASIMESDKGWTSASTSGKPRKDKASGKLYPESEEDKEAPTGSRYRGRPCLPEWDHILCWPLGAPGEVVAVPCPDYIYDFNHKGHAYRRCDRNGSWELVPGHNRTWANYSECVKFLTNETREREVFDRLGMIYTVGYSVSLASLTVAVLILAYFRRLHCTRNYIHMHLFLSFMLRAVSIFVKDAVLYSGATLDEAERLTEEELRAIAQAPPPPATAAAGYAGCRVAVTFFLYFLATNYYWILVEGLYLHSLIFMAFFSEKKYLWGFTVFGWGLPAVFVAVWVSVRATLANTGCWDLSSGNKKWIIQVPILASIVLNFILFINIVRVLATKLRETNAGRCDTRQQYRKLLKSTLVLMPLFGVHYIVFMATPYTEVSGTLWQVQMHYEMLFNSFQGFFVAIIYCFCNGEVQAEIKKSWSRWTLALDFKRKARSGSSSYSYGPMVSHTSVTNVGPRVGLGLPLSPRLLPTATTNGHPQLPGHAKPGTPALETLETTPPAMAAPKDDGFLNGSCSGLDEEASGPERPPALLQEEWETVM
# Assay: qHTS for PTHR1 Agonists: Optimization Screen against the NCGC LOPAC library (AID 1347079); further: 0% is about no effect
# Conditions: HEK293 GP2 PTHR1 GloSensor cAMP luminescence, 1 h; series mostly up to 57.1 µM; activation: at the top concentration
# From the text: The goal of the proposed studies is to discover new compounds that act as potent agonists on the parathyroid hormone receptor type-1 (PTHR1). The PTHR1 plays critical roles in maintaining blood calcium and phosphate levels, as well as in controlling bone remodeling. PTHR1 agonists could thus be useful for treating diseases such as hypoparathyroidism and osteoporosis. In the former disease, an agonist drug would help maintain normal blood calcium and phosphate levels under conditions of parathyroid hormone deficiency. In the latter disease, an agonist drug would stimulate new bone formation and thus reduce the risk of fracture, under conditions of bone fragility, as occurs in aging. We performed an optimization assay of the quantitative high-throughput screening (qHTS) for the parathyroid hormone receptor type-1 (PTHR1) against the NCGC LOPAC library collection of […] compounds using a unique HEK-293-derived cell line (GP2) that expresses the PTHR1 and a GloSensor cAMP reporter construct. Increase in signal (activation / agonist) is the desired outcome for compounds of interest. NIH Chemical Genomics Center [NCGC] NIH Molecular Libraries Probe Production Centers Network [MLPCN] MLPCN Grant: P01 DK011794 Assay Submitter (PI): Thomas Gardella PhD, Massachusetts General Hospital
# Reagents / Controls: M-PTH (1-15) peptide hormone fragments was provided by the assay provider and was used as a control. Column 1 was treated with M-PTH titration (1:2 dilution) beginning with a final concentration of 10uM. Column 2 was treated with M-PTH final concentration of 10uM. Columns 3 and 4 were treated with DMSO only to assess background and noise signal. Assay Steps: Four microLiter of cells suspension was dispensed in a 1536-well assay plate at a final density of 3000 cells/well. The plates were incubated overnight, after which 4uL of 0.5mM of BloTium Luciferin plus 0.5mM IBMX was added. Next, the plate was incubated at 37C for 1hr before 23nL of compound (at various final concentrations from 40uM to 0.32uM) and control were added using a 1536-well array Kalypsys pin-tool. The treated plates were again incubated at 37C for another hour. Luminescence signal was obtained using the PerkinElmer ViewLux plate reader after 15min or room temperature incubation.
Compound,activation [%],Potency
CN(C)C(N)=NCCC[C@H](N)C(=O)O,-17.5,
Nc1nc(Nc2ccccc2)nc2c1ncn2[C@@H]1O[C@H](CO)[C@@H](O)[C@H]1O,7.94,
CC[C@@H](C)[C@H]1O[C@]2(CC[C@H]1C)C[C@@H]1C[C@@H](CC=C(C)[C@@H](O[C@H]3C[C@H](OC)[C@@H](O[C@H]4C[C@H](OC)[C@@H](O)[C@H](C)O4)[C@H](C)O3)[C@@H](C)C=CC=C3CO[C@@H]4[C@H](O)C(C)=C[C@@H](C(=O)O1)[C@]34O)O2,-17.4,
CCCCCCCCCCCCCCCCCC(=O)OC(CC(=O)O)C[N+](C)(C)C (stereo not given),-15.4,
N.N.N.N.N.N.N.N.N.N.N.N.N.N.O.O.[Ru+4].[Ru+5].[Ru+5],9.77,
O=C(O)[C@@H]1C[C@@H](C(=O)O)N1,4.19,
Nc1nc(SCc2ccc([N+](=O)[O-])cc2)c2ncn([C@@H]3O[C@H](CO)[C@@H](O)[C@H]3O)c2n1,20.1,
COc1ccccc1CNCCCCCCNCCCCCCCCNCCCCCCNCc1ccccc1OC,-21.5,
N#C/C(=C\c1ccc(-c2cc(Cl)ccc2Cl)o1)C(=O)Nc1cccc2ncccc12,-16.8,
Cc1cc(NC2CCCCC2)nc(-n2nc(C)cc2C)n1,-14.9,
NC(=O)C1=CN(C2OC(COP(=O)(O)OP(=O)(O)OC[C@H]3O[C@@H](n4cnc5c(N)ncnc54)[C@H](OP(=O)(O)O)[C@@H]3O)C(O)C2O)C=CC1 (stereo not given in full),40,
Oc1ccc(C2CNCc3sccc32)cc1O (stereo not given),-41.6,
O=C(O)c1cc([N+](=O)[O-])ccc1NCCCc1ccccc1,-5.19,
NO,31.1,
O=C(/C=C/c1ccc(O)cc1)c1ccc(O)cc1O,-4.71,
CN1CC(=O)N/C1=N/C(=O)Nc1cccc(Cl)c1,-5.15,
CC(C)(C=O)Cc1cc(C(C)(C)C)c(O)c(C(C)(C)C)c1,27.8,
CCCN(CC1CC1)c1nc(C)nc(Nc2c(Cl)cc(Cl)cc2Cl)c1Cl,-20.8,
O=C(CCCCCN1CCN(c2ccccc2-c2ccccc2)CC1)NC1CCCc2ccccc21 (stereo not given),8.2,
c1ccc(-c2ccccn2)nc1,-29.7,

Compound,activation [%],Potency
Cn1cc(C2=C(c3ccc(Cl)cc3Cl)C(=O)NC2=O)c2ccccc21,-42,
C[N+]1(C)C2CC(OC(=O)[C@H](CO)c3ccccc3)CC1C1OC12 (stereo not given in full),,inactive
CN(C)c1nc(N)c(C(=O)N=C(N)N)nc1Cl,4.36,
Clc1ccc(N2CCN(Cc3c[nH]c4ncccc34)CC2)cc1,-36.1,
C=C[C@@H]1CN2CC[C@@H]1C[C@H]2[C@H](O)c1ccnc2ccc(OC)cc12,0,
CCCCC/C=C\CC(O)/C=C/c1cccc(CC(O)CCCCO)n1 (stereo not given),3.27,
O=C(O)CCCC[C@@H]1CCSS1,29.7,
NCCNC(=O)c1ncsc1-c1cccc(F)c1,-12.7,
COc1ccc(/C=C/C(=O)Nc2ccccc2C(=O)O)cc1OC,-25.9,
O=C(O)CC1CCCc2ccccc2C1O (stereo not given),-23.2,
CNc1ncnc2c1ncn2[C@@H]1O[C@H](CO)[C@@H](O)[C@H]1O,-1.92,
CC(C)Cc1ccc([C@H](C)C(=O)O)cc1,13.4,
NCCCCCCCCCCN,-10.3,
N#C/C(=C\c1c[nH]c2ccccc12)C(=O)c1ccc(O)c(O)c1,15,
Cc1ccc(C(=O)O[C@H](C(=O)O)[C@@H](OC(=O)c2ccc(C)cc2)C(=O)O)cc1 (tested in a mixture with another compound),24.8,
COc1cccc(OC)c1OCCNCC1COc2ccccc2O1 (stereo not given),10.9,
CCN1/C(=C/C(C)=O)Sc2ccc(OC)cc21,-3.92,
O=C(O)c1cc(=O)c2c(Cl)cc(Cl)cc2[nH]1,-34.7,
CCCCN1CCC(n2c(=O)[nH]c3ccccc32)CC1,-4.14,
CN1[C@@H](CC(=O)c2ccccc2)CCC[C@H]1C[C@H](O)c1ccccc1,2.44,
